HT1080-NT tox – kills 2HG-producing HT-1080-NT fibrosarcoma cells; HT-1080-NT fibrosarcoma viability, CellTiter-Glo ATP luminescence, 48 h; Potency, µM (titrated, usually from 46.1 µM), actives largely listed as cytotoxic; 360,000 tested, 1.6% active; AID 686970;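 further: NT is the 2HG producing partner of a matched IDH1 knockdown line; nearly all actives have a fitted effect of over 55% in size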
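Luminescent CellTiter-Glo readout after 48 hours of compound exposure at 37 degrees C defined viability of HT-1080-NT cells. Activity was normalized to DMSO wells and cell-free media wells; concentration-response curves were fitted and assigned curve classes.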
TDP1 cell CPT – growth inhibition of DT40 Tdp1-/-;hTDP1 cells with camptothecin (screen for TDP1 inhibitors); chicken DT40 Tdp1-/-;hTDP1 cells + 20 nM CPT, ATP luminescence, 48 h; Potency, µM (top dose mostly 46.2 µM), hits mostly inhibitors; 420,000 tested, 12% active; AID 686979; further: nearly all actives have a fitted effect of over 55% in size
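Cell growth measured by CellTiter-Glo luminescence after a minimum 48 h, 37 C compound exposure with 20 nM CPT in Tdp1-knockout DT40 cells stably expressing hTDP1, seeded 400/well; qHTS titration format.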
TGFb SMAD3 inh – TGF-b pathway inhibition; Potency, µM (titrated, usually from 46.1 µM), hits mostly inhibitors; HepG2 CAGA-GFP TGF-b/SMAD3 reporter, GFP fluorescence, 18 h; TGF-beta stimulated, 500 pg/mL final; AID 588855; 410,000 tested, 1.2% active; further: nearly all actives have a fitted effect of over 65% in size
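Read-out: total well GFP (ex488/em500-530) summed from mean per-cell fluorescence. Cells: HEPG2 CAGA-GFP, 1% FBS DMEM, 18 h at 37 degrees C with 500 pg/mL final TGF-beta. Unstimulated wells served as the full-inhibition control; stimulated DMSO wells = 0%.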
TDP1 cell noCPT – qHTS for Inhibitors of human tyrosyl-DNA phosphodiesterase 1 (TDP1): qHTS in cells in absence of CPT; 420,000 tested, 15% active; Potency, µM (highest dose often 46.2 µM), hits mostly inhibitors; DT40 Tdp1-/- hTDP1 cells, no CPT, ATP luminescence, 48 h; further: nearly all actives have a fitted effect of over 55% in size
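Readout: luminescence from CellTiter-Glo after 30 min in the dark at RT. Cells: DT40 Tdp1-/- with stable hTDP1, 400/well. Exposure: compounds alone, ≥48 hr, 37 °C.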
HepG2 tox – HepG2 cytotoxicity, counter-screen for TGF-b inhibitors; HepG2 CAGA-GFP viability, ATP luminescence, 18 h; Potency, µM (titrated, usually from 46.1 µM), hits mostly cytotoxic; 410,000 tested, 0.76% active; AID 588856
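CellTiter-Glo luminescence gave cytotoxicity after 18 hours at 37 degrees C. The cells were HepG2 CAGA-GFP in 1% FBS DMEM, stimulated with 500 pg/mL TGF-beta after compound addition. %Activity was normalised to no-cell wells (complete cell-killing) and DMSO (no toxicity), and curves were fitted and classified.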
HT1080 IDH1KD tx – toxicity to HT-1080 IDH1 knockdown cells (counter line); 360,000 tested, 2% active; HT-1080 IDH1 knockdown viability, ATP luminescence, 48 h; AID 686971; Potency, µM (titrated, usually from 46.1 µM), hits mostly cytotoxic
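Luminescent ATP read-out (CellTiter-Glo, 10 min at room temperature) after 48 h compound exposure at 37 °C gave viability of IDH1-knockdown HT-1080 cells. Activity was normalised to DMSO and cell-free wells, then fitted as concentration-response curves.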
Hits are given with their value. The list is not random: actives were taken first. Their share in the collection is about 17%. The call rests on the fitted dose curve; in most records, active means well fitted curve in the direction sought with a large enough effect; inconclusive means small, poorly fitted or top-dose-only effect, or another doubt; inactive means no such curve, though single readings can be large; an effect the other way counts as inactive or inconclusive.

What do the screens show for `O=C(c1ccccc1F)N1CCN(C(=O)C2CC2)CC1`?
HT1080-NT tox: inactive; TDP1 cell CPT: inactive; TGFb SMAD3 inh: inactive; TDP1 cell noCPT: inactive; HepG2 tox: inactive; HT1080 IDH1KD tx: inactive

Results for CCCN(CCC)C(=O)CSc1nc2n[nH]c(C)c2c(=N)n1-c1ccc(OCC)cc1 ?
HT1080-NT tox: inactive; TDP1 cell CPT: inconclusive; TGFb SMAD3 inh: inconclusive; TDP1 cell noCPT: inconclusive; HepG2 tox: inactive; HT1080 IDH1KD tx: inconclusive

How did CN1CCN(c2ccc(CNS(=O)(=O)Cc3ccc(Cl)cc3)cc2)CC1 do in these assays?
HT1080-NT tox: inactive; TDP1 cell CPT: inconclusive; TGFb SMAD3 inh: inactive; TDP1 cell noCPT: 16µM; HepG2 tox: inactive; HT1080 IDH1KD tx: inactive

Results for CCCN1CCN(CCCNC(=O)c2ccc3c(c2)sc2nc(-c4ccc(OC)cc4)cn23)CC1 ?
TDP1 cell CPT: 1.5µM; TGFb SMAD3 inh: inactive; TDP1 cell noCPT: 1µM; HepG2 tox: inactive

Results for CCCCN(C)CCCNC(=O)C1CCN(S(=O)(=O)CCC)CC1 ?
TDP1 cell CPT: inactive; TGFb SMAD3 inh: inactive; TDP1 cell noCPT: inactive; HepG2 tox: inactive

What do the screens show for `Cc1ccc(-n2c(SCC(=O)N/N=C/c3ccccc3OCC(=O)O)nc3ccccc3c2=O)cc1`?
HT1080-NT tox: inactive; TDP1 cell CPT: inactive; TGFb SMAD3 inh: inactive; TDP1 cell noCPT: inactive; HepG2 tox: inactive; HT1080 IDH1KD tx: inactive

How did COc1cc(/C=C2\SC(=S)N(NC(=O)c3ccc(O)c(OC)c3)C2=O)ccc1O do in these assays?
HT1080-NT tox: inactive; TDP1 cell CPT: inactive; TGFb SMAD3 inh: inactive; TDP1 cell noCPT: inactive; HepG2 tox: inactive; HT1080 IDH1KD tx: inactive

How did CCNc1ncc2nc(-c3ccc(OC)cc3)c(=O)n(Cc3cccs3)c2n1 do in these assays?
TDP1 cell CPT: inconclusive; TDP1 cell noCPT: inactive

Results for Cc1ccc(NC(=O)N2CCc3cc(S(=O)(=O)N4CCC(C)CC4)ccc32)cc1C ?
TDP1 cell CPT: inactive; TDP1 cell noCPT: inactive; HepG2 tox: inactive

Results for COc1ccc(NC(=O)c2cc(C3CC3)nc3c2c(C)nn3-c2ccccc2)c(OC)c1 ?
TDP1 cell CPT: inactive; TGFb SMAD3 inh: inactive; TDP1 cell noCPT: inconclusive; HepG2 tox: inactive

What do the screens show for `CCc1ccccc1NC(=O)Cn1c2ncccc2c(=O)n1-c1ccccc1`?
TDP1 cell CPT: inactive; TGFb SMAD3 inh: inactive; TDP1 cell noCPT: inactive; HepG2 tox: inactive

What do the screens show for `O=C(NCCC1CCCCN1S(=O)(=O)c1ccc(F)cc1)C(=O)Nc1ccccc1` (centres undefined)?
HT1080-NT tox: inactive; TDP1 cell CPT: inconclusive; TGFb SMAD3 inh: inactive; TDP1 cell noCPT: 18.4µM; HepG2 tox: inactive; HT1080 IDH1KD tx: inactive

What do the screens show for `O=C(Nc1ccccc1)/C(=C/c1ccc2c(c1)OCO2)NC(=O)c1ccco1`?
HT1080-NT tox: inactive; TDP1 cell CPT: inactive; TGFb SMAD3 inh: inactive; TDP1 cell noCPT: inactive; HepG2 tox: inactive; HT1080 IDH1KD tx: inactive

Results for O=C(Nc1ccccc1)Nc1ccc(O)c2ccccc12 ?
HT1080-NT tox: inactive; TDP1 cell CPT: 1.6µM; TGFb SMAD3 inh: inconclusive; TDP1 cell noCPT: 12µM; HepG2 tox: inactive; HT1080 IDH1KD tx: inactive

What do the screens show for `COc1ccc(C(CNC(=O)c2cccc(S(=O)(=O)Nc3ccccc3OC)c2)N2CCCCC2)cc1` (centres undefined)?
HT1080-NT tox: inactive; TDP1 cell CPT: 18µM; TGFb SMAD3 inh: inactive; TDP1 cell noCPT: inconclusive; HepG2 tox: inactive; HT1080 IDH1KD tx: inactive
